In PubChem BioAssay (NCI):
Compounds without any hit were thinned out: in the full panel of roughly 79,000, 15% have a hit. Values without a mark were called inactive. Calls of active or inactive are those of the source. Rule as the data show it: active = growth inhibition above about 70%; inactive = the rest.

Columns and labels:
[1] = NCI Yeast Anticancer Drug Screen. Data for the rad50 strain (AID 155);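 also: 0% = growth of vehicle-only cultures of the same strain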; settings: S. cerevisiae rad50 strain growth inhibition, stronger effect = higher value
Outline: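 Genetically altered yeast (DNA repair pathway); compound treatment; growth inhibition vs vehicle ctrl.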

[2] = NCI Yeast Anticancer Drug Screen. Data for the mec2-1 strain (AID 157); settings: S. cerevisiae mec2-1 strain, stronger effect = higher value
Outline: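 mec2-1 yeast strain, carrying an alteration in DNA damage repair or cell cycle control, was exposed to compounds; growth inhibition was measured relative to vehicle-treated controls.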

[3] = NCI Yeast Anticancer Drug Screen. Data for the sgs1 mgt1 strain (AID 161);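 also: 0% = growth of cultures given vehicle only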; settings: S. cerevisiae sgs1 mgt1 strain, stronger effect = higher value
Outline: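 Yeast cells carrying a defined DNA-repair defect were exposed to test compounds. Growth inhibition was measured relative to vehicle-treated controls.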

[4] = NCI Yeast Anticancer Drug Screen. Data for the bub3 strain (AID 167); settings: S. cerevisiae bub3 mutant strain, stronger effect = higher value
Outline: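 Yeast carrying a defined mutation is treated with each compound, and growth is compared with that of vehicle-exposed cells to give inhibition.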

[5] = NCI Yeast Anticancer Drug Screen. Data for the mlh1 rad18 strain (AID 175); settings: S. cerevisiae mlh1 rad18 strain growth inhibition, stronger effect = higher value
Outline: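 Growth inhibition of the yeast strain was measured after compound exposure and expressed relative to vehicle-treated controls. The strain carries defined defects in DNA damage repair.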

[6] = NCI Yeast Anticancer Drug Screen. Data for the cln2 rad14 strain (AID 165);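 also: 0% = growth equal to vehicle treated cultures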; settings: S. cerevisiae cln2 rad14 strain, stronger effect = higher value
Outline: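 Yeast carrying cln2 and rad14 alterations (cell cycle control and DNA damage repair) were exposed to compounds. Growth inhibition was measured against vehicle-treated controls.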

[7] = at 5.0 µM (retest, dose inferred, filed as 0.5)
[8] = at 50.0 µM (retest, dose inferred, filed as 5.0)

Structure (SMILES)	growth inhibition [1, 7] [%]	growth inhibition [1, 8]	growth inhibition ([1]; at 50.0 µM)	growth inhibition [2, 7] [%]	growth inhibition [2, 8]	growth inhibition ([2]; at 50.0 µM)	growth inhibition [3, 7] [%]	growth inhibition [3, 8]	growth inhibition ([3]; at 50.0 µM)	growth inhibition [4, 7] [%]	growth inhibition [4, 8]	growth inhibition ([4]; at 50.0 µM)	growth inhibition [5, 7] [%]	growth inhibition [5, 8]	growth inhibition ([5]; at 50.0 µM)	growth inhibition [6, 7] [%]	growth inhibition [6, 8]	growth inhibition ([6]; at 50.0 µM)
COc1ccc(/C(Cl)=C(\C=O)c2ccc(Cl)cc2)cc1OC	6	61%	4.15%	-8	35%	13.4%	-17	56%	21.6%	4	70% (active)	13.6%	-5	68%	24.1%			
O=C1c2cccc(NCCNCCO)c2C(=O)c2cccc(NCCNCCO)c21	18	58%	-10.3%	-8	-8%	7%				15	22%	45.1%	8	15%	8.2%	24	32%	15.4%
CSC(SC)C(SC)SC	1	98% (active)	1.65%	1	99% (active)	-5.4%	-4	99% (active)	0.65%				-1	99% (active)	-1.15%	6	99% (active)	16.6%
O=CC(O)C(O)C(O)C(O)C(=O)NCCCCCCCCCCCCNC(=O)C(O)C(O)C(O)C(O)C=O (stereo unspecified)	19	22%	16.4%	20	27%	12.2%	-20	-28%	21.9%	-4	10%	-6.7%	20	23%	-20.6%			
CNC(=O)OCc1c(-c2ccccc2)c(-c2ccccc2)n(-c2ccc(OC)cc2)c1COC(=O)NC	26	96% (active)	36.1%	18	98% (active)	78.3% (active)	20	98% (active)	82.2% (active)	17	99% (active)	80% (active)	23	97% (active)	91% (active)			
CN(C)c1ccc(C2CC(C)(N3CCCC3)Oc3cc4c(cc32)OCO4)cc1 (stereo unspecified)	23	42%	17.1%	2	24%	5%	-10	43%	13.3%	11	84% (active)	26.9%	12	32%	33.5%	9	50%	23.9%
O=[N+]([O-])c1cccc(Cl)c1C(Nc1nncs1)Nc1nncs1	7	60%	55.5%	7	41%	27.7%	10	67%	73.9% (active)	-2	22%	33.8%	3	82% (active)	68.3%	-1	20%	26.6%
CN(C)CC/[N+]([O-])=C(/c1ccccc1)C12CC3CC(CC(C3)C1)C2	-6	6%	-16.6%	-1	-1%	1.8%	14	31%	16.9%	1	3%	-1.9%	9	25%	70.6% (active)			
Nc1ccc(S(=O)(=O)N2CCCc3ccccc32)cc1	5	20%	83.7% (active)	7	21%	56.9%	4	34%	84% (active)				7	40%	74.4% (active)	2	23%	74.2% (active)
Oc1ccc2oc3ccccc3c2c1	9	94% (active)	94.5% (active)	0	87% (active)	76% (active)	0	82% (active)	84.3% (active)	0	92% (active)	88.4% (active)	3	94% (active)	94.5% (active)			
